According to paper PMC4336329 (PLoS ONE, 2015):
In all, about 310,000 compounds went through this assay and about 14,000 (4.5%) showed an effect of 50% or more. The effect is printed as a negative number. The list comes from a sample in which strong results are over-represented; it also holds similar structures and randomly drawn compounds.

These compounds were tested against human ether-à-go-go-related gene (hERG) potassium channel (human, UniProt Q12809) (assay: primary screen, population patch clamp on CHO cells stably expressing hERG; higher = less effect of the substance).
human ether-à-go-go-related gene (hERG) potassium channel, sequence (Q12809 whole entry, looked up): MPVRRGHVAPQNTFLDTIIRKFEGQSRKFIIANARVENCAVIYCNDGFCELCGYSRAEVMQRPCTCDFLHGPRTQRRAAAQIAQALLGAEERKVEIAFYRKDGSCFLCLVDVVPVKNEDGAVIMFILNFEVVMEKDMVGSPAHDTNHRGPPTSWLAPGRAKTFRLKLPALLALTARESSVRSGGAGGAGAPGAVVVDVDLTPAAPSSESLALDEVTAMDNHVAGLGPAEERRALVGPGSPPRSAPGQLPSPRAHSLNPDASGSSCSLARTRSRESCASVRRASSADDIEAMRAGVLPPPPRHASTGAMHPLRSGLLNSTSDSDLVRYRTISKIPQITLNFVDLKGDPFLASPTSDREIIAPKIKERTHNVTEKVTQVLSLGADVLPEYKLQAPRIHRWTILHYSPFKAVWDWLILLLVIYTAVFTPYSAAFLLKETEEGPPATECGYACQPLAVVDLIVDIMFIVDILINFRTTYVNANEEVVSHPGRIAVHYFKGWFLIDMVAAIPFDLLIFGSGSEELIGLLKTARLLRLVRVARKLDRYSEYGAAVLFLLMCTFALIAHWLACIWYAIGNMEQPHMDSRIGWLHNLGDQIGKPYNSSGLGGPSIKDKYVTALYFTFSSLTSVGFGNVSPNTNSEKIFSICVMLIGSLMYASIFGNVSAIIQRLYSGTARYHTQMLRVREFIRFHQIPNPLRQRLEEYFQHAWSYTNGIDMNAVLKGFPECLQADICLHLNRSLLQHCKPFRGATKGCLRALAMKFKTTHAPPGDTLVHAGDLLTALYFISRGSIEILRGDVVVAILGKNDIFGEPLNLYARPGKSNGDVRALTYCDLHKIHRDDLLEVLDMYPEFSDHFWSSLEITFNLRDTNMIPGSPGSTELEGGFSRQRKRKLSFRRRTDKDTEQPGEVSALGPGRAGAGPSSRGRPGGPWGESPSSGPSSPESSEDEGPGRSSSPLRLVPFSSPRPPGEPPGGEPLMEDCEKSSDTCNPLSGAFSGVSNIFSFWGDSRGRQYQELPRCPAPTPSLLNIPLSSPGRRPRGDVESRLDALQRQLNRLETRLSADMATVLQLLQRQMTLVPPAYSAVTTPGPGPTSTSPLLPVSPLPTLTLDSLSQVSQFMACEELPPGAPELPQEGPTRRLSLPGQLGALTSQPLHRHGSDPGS
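Further: peak tail current of the secondary pulse compared with the same well before compound.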

Compound	hERG current change (%, negative = inhibition) at 10uM [%]
COc1ccccc1CNC(=O)Cn1cccc1C(=O)c1ccccc1	8.74
CCc1ccccc1N/N=C(/C)c1c(O)cc(C)oc1=O	-1.91
O=c1c2[nH]c3ccc(Br)cc3c2ncn1CCCn1ccnc1	-64.4
O=C(c1ccccc1Cl)c1c(O)c2ccccc2oc1=O	-3.19
CCOC(=O)c1c(NC(=O)CNC2CCCCC2)sc(C)c1C	10.3
CCOC(=O)N1CCN(C(=O)c2ccc3nc(-c4ccccc4)c(-c4ccccc4)nc3c2)CC1	-54.6
CC(C)c1ccc(OCc2nc(-c3ccccn3)no2)c(Br)c1	-10.6
Cl.NC(=NC1CCCCC1)c1ccc([N+](=O)[O-])cc1	-57.2
COc1ccc(C)cc1NC(=O)c1nnn(Cc2cccc(F)c2)c1N	7.11
CC1CCN(c2ccc3nnc(CCC(=O)N4CCN(c5ccccc5F)CC4)n3n2)CC1	-62.6
Cc1nc2ccc(S(=O)(=O)NC(C(=O)N3CCCC3)C(C)C)cc2s1 (stereo not shown)	7.12
CNC(=O)[C@@]1(Cc2ccccc2)C=C[C@@H](C)N1C(C)=O	5.07
COC(=O)[C@H](Cc1ccccc1)NC(=O)N1CCCCC1	9.93
O=C(CN1CCOCC1)N/N=C/c1ccco1	17.1
CCOC(=O)C1(Cc2ccccc2C)CCCN(S(C)(=O)=O)C1 (stereo not shown)	16.5
CC(=O)c1cc(CN2CCC(n3nccc3NC(=O)c3ccccc3)CC2)cs1	-10.9
COc1ccccc1N(CC(=O)NCc1ccccc1)C(=O)CCC(=O)Nc1cc(C)ccn1	-9.35
COc1cccc(OCCCCN2CC(C)OC(C)C2)c1.O=C(O)C(=O)O (stereo not shown)	-4.73
CCN(CC(=O)NCc1ccc(Cl)cc1)C(=O)CN1C(=O)NC(CC)(c2ccccc2)C1=O (stereo not shown)	-6.03
COCCNC(=O)CN1N=C(c2ccc(C)cc2)CCC1=O	-47.9
CCOc1ccc(C(=O)N2CCN(c3ccccc3)CC2)cc1OCC	-32.4
CN1C[C@@H]2C(c3ccc(Cl)nc3)C3(c4ccccc4)CC2(C3)[C@H]1c1ccccc1 (stereo partly shown)	-43.1

Compound	hERG current change (%, negative = inhibition) at 10uM [%]
COc1ccc(NC2CCCN(C(=O)CCc3scnc3C)C2)cc1 (stereo not shown)	12.2
COc1ccc(-c2[nH]ncc2CN(C)CCN2CCOCC2)cc1F	16.6
CC(=O)N1CSCC1C(=O)NNS(=O)(=O)c1cccc(C(F)(F)F)c1 (stereo not shown)	8.58
CCOc1ccc(N2CC(C(=O)NCCc3ccc(S(N)(=O)=O)cc3)CC2=O)cc1 (stereo not shown)	12.1
COCCN(C(=O)COC(=O)c1ccccc1Oc1ccccc1)c1c(N)n(Cc2ccccc2)c(=O)[nH]c1=O	-21.6
CCN(CC(=O)Nc1ccc(NC(C)=O)cc1)C(=O)CC1OC(=O)c2ccccc21 (stereo not shown)	5.6
CCOc1ccc(CSC(=N)N)cc1[N+](=O)[O-].Cl	-65.5
CCOC(=O)C1=C(c2ccccc2)Nc2ncnn2C1c1ccc(OC)c(OC)c1OC (stereo not shown)	-5.55
O=C(C1CC1)N1CCN(c2ccc(F)cc2)CC1	13
CCCC(c1c(C)n(C)n(-c2ccccc2)c1=O)c1c(C)n(C)n(-c2ccccc2)c1=O	0.692
O=C(Cn1cnc2c(oc3nc4c(cc32)CCCC4)c1=O)Nc1cccc(Cl)c1	16.2
COc1ccc(CNC(=O)C2(CC3CC(c4ccccc4)=NO3)CCN(C(=O)C3(C)CC3)CC2)cc1 (stereo not shown)	-67
COc1cc(/C=N/NC(=O)c2ccc(Cl)cc2)ccc1OCC(=O)N1CC(C)OC(C)C1 (stereo not shown)	-18.3
COc1cccc(C(=O)C2CCCN(C(=O)c3ccccc3Cl)C2)c1 (stereo not shown)	5.15
COc1ccc(N2CCN(C(=O)c3ccc(-n4nc(C)cc4C)cc3)CC2)cc1	-19.4
CCNS(=O)(=O)c1ccc(CCC(=O)NCc2ccccn2)cc1	13.5
CC(=O)Nc1ccc(NC(=O)CSc2ccc(-c3ccco3)nn2)cc1	-2.54
COc1ccc(OC2CCN(S(=O)(=O)c3ccc(C(C)=O)cc3)CC2)cc1	-19.7
O=C(Nc1cccc(S(=O)(=O)N2CCOCC2)c1)C1CCCN(C(=O)c2ccc(Cl)cc2)C1 (stereo not shown)	-32.4
C=CCC(CC=C)(C(=O)O)c1ccccc1	-8.46
O=c1c2[nH]c3ccccc3c2ncn1CCCn1ccnc1	-41.8
Cn1c(=O)c2c(nc(CN3CCN(C(=O)c4ccco4)CC3)n2CCCc2ccccc2)n(C)c1=O	-68.5

Compound	hERG current change (%, negative = inhibition) at 10uM [%]
COc1ccc(OCCNC(=O)/C=C/c2ccc([N+](=O)[O-])cc2)cc1	-64.7
CCOC(=O)C1CCCN(C(=O)Cn2nc(C)n3c(cc4c(OC)cccc43)c2=O)C1 (stereo not shown)	-6.37
COc1ccc(C(=O)C2CCCN(Cc3cccn3-c3ccccn3)C2)c(C)c1 (stereo not shown)	-78.9
CC(C)CN1CCC(=O)N([C@H](CSc2ccc(Br)cc2)Cc2ccccc2)CC1	-43.2
CCN(CC)CCCNC(=O)CC1Oc2ccc(C)cc2NC1=O (stereo not shown)	0.515
O=C(CCCn1c(=O)c2ccccc2n(Cc2cccc(F)c2)c1=O)NC1CCN(Cc2ccccc2)CC1	-68.6
C=C(C)c1cccc(C(C)(C)NC(=O)NC2CCCC2)c1	15.1
CSc1nnc(SCC(=O)N(C)c2c(N)n(Cc3ccccc3)c(=O)[nH]c2=O)s1	5.79
Cn1cc(S(=O)(=O)N2CCCC2)cc1C(=O)NCc1ccc(Cl)cc1	2.02
O=C(NCc1ccccc1)C1=C[C@@H](c2ccccc2)C[C@@H](OCc2ccc(CO)cc2)O1	-14.4
CS(=O)(=O)N(CC(=O)N1CCCC1)c1ccc(OCc2ccccc2)cc1	-15.7
Brc1cccc(C=Nc2cccc3ncccc23)c1	7.37
COc1ccccc1CCNC(=O)c1ccc2nc[nH]c2c1	3.97
Cc1nc(Sc2nnnn2-c2ccccc2)c(C#N)c(C)c1C	-21.3
C(=N\N1CCOCC1)/c1ccsc1.O=P(O)(O)O	18.8
CCN1CCc2nc3ccccc3c(C(=O)Nc3ccc(NC(C)=O)cc3)c2C1	10.2
Cc1ccc(C(=O)N(Cc2cccnc2)Cc2cc3cc(C)ccc3n3nnnc23)cc1	-23.8
O=CN1CCN(C(=O)c2ccc([N+](=O)[O-])cc2)CC1	-22.3
Cc1ccc(/C=C2\C(=N)N3N=C(CC(=O)N4CCCCC4)SC3=NC2=O)cc1	17.4
CC(NC(=O)CCNC(=O)c1ccccc1Cl)c1ccc(-n2ccnc2)cc1 (stereo not shown)	-17.8
CN(C)c1ccc(/C=N/N(Cc2ccccc2)c2ccccc2)cc1	3.54
COc1ccccc1NC(=O)CN1CCN(C(=O)c2ccco2)CC1	-22

Compound	hERG current change (%, negative = inhibition) at 10uM [%]
CCOc1ccccc1C1CC(=O)NC2=C1C(=O)CCC2 (stereo not shown)	13.6
COc1ccc([N+](=O)[O-])cc1NC(=O)C(C)OC(=O)c1ccccn1 (stereo not shown)	-7.61
COC(=O)[C@@H](NC(=O)NCc1ccco1)C(C)C	2.75
Cc1nc2ccccc2c2oc(C(=O)N3CCN(C4CCCCC4)CC3)cc12	-64.7
Cc1ccc(OP(=O)(NC(C)c2ccccc2)Oc2ccc(C)cc2)cc1 (stereo not shown)	17.6
O=C1C=C(c2cccc3c2oc2ccccc23)CCC1	-2.35
CN(C)c1cc(N)c2c(n1)CCC2.O=C(O)c1cncc(O)c1	-10.8
CC1(C)c2cc(O)ccc2OC1N1CCOCC1 (stereo not shown)	13.6
CCn1c(N2CCN(C(=O)/C=C/c3ccccc3)CC2)nc2ccccc21	-80.8
O=C(/C=C/c1ccc(Cl)cc1)N1CCN(Cc2ccccc2)CC1	-35.6
O=C(COC(=O)/C=C/C(=O)N1CCN(c2ccccc2)CC1)NCc1ccc(F)cc1	-8.17
COCCCNCCOc1ccc(C(C)(C)c2ccccc2)cc1.O=C(O)C(=O)O	-54.5
Cc1cc(C)n2c(-c3ccccc3Cl)nnc2n1	-14.8
CCOC(=O)N1CCC(n2c(SCC(=O)N3CCC(C)CC3)nc3ccccc3c2=O)CC1	-47.9
CC(=O)Nc1cccc2c1OCCO2	6.45
O=C(NCCCn1ccnc1)/C(=C/c1cccs1)NC(=O)c1ccco1	-50.8
Cc1ccccc1N1C(=O)C2ON(c3ccccc3)C(c3ccco3)C2C1=O (stereo not shown)	16.8
CN(C(=O)c1ccccc1C(=O)OCC(=O)Nc1ccccc1)c1ccccc1	0.655
Cn1c(C(=O)NCCC2=CCCCC2)cc2c(=O)n3ccccc3nc21	19.7
COCCN(C(C)=O)c1nnc(-c2cnccn2)s1	6.11
C/C(=N\N1CCCCC1)c1c(O)[nH]c(=O)[nH]c1=O	-11
CC(=O)NC1(c2cccc(F)c2)CCN(CC(=O)NC(C)C)CC1	9.55
